# Assay outcomes from PubChem.
# Compounds with a hit are over-represented: about 21% of the library has one in this group of screens.
# SARS PLP yeast: blocks SARS-CoV papain-like protease in a yeast assay; S. cerevisiae expressing SARS-CoV PLpro, growth rescue; Potency, µM (doses to about 32.9 µM), for the others: at the top dose activity, positive = growth rescue, actives largely listed as activators; 0.19% of 330,000 active; calls by dose curve; note: potency is the fitted concentration of half-maximal effect; 0% is about no effect; nearly all actives have a fitted effect of over 55% in size
# Shiga toxin inh: Shiga toxin inhibition | Vero cells, Shiga toxin protein synthesis inhibition reporter | inhibition, % at 38.7 µM | 9.2% of 290,000 active; in the data active = inhibition mostly above about 28%, no sharp cut-off; inactive = mostly below about 43%; note: 0% is about no effect
# NS1 function inh: blocks influenza NS1 protein function | 0.4% of 270,000 active | AID 2326 | Potency, µM (highest dose often 46.1 µM), for the others: top-dose activity, positive = more growth; calls by dose curve; note: potency is the fitted concentration of half-maximal effect; actives are rising curves; nearly all actives have a fitted effect of over 50% in size
#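 In this qHTS, NS1 from influenza A is expressed in budding yeast, where it slows growth. Cells are switched from glucose to 2% galactose medium (pH 6.0, -URA), treated with compound, and growth recovery is read at OD600.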
# Pf growth 96h: P. falciparum growth inhibition at 96 hours | P. falciparum luciferase reporter growth, 96 h | Potency, µM (doses to about 28.7 µM), without a hit: top-dose activity change, negative = inhibition, most hits filed as inhibitors | 6.9% of 320,000 active | AID 504834; note: potency is the fitted concentration of half-maximal effect; % is set by controls: 0 for no effect and ±100 for the full control effect
#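 Two-generation exposure (96 h) targets delayed-death phenotype. Reporter parasites carrying integrated firefly luciferase, in red cells at 2% hematocrit and 0.05% parasitemia final, kept at 37 C, 5% CO2; luminescence loss indicates inhibition.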
# Pf growth 48h: P. falciparum growth inhibition at 48 hours (one generation); P. falciparum luciferase growth in erythrocytes, 48 h; 5.9% of 310,000 active; Potency, µM (titrated, usually from 28.7 µM), for the others: at the highest dose activity change, negative = inhibition, most hits filed as inhibitors; AID 504832; note: potency is the fitted concentration of half-maximal effect; % is set by controls: 0 for no effect and ±100 for the full control effect
#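 Read-out is firefly luciferase luminescence from an integrated reporter in P. falciparum, so falling signal marks reduced parasite growth. Infected erythrocytes were at 2% hematocrit and 0.1% parasitemia (final) in Albumax-supplemented RPMI 1640.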
# Cycloheximide cs: counter-screen for Shiga toxin inhibitors: cycloheximide protein synthesis inhibition | cell reporter, cycloheximide protein synthesis inhibition counterscreen | max response, % | 12% of 300,000 active; in the data active = max response mostly above about 13%, no sharp cut-off; inactive = mostly below about 14%; note: read at 38.3 µM for the half of the compounds with a filed dose; 0% is about no effect
# * = called active by the depositor; i = inactive; u = inconclusive; x = not tested or not shown; [ ] = remark or other dose. Unless noted, calls come from the whole dose curve; as a rule, active = well fitted inhibition curve with a large enough effect; inconclusive = small, poorly fitted or top-dose-only effect, or another doubt; inactive = no such curve, though single readings can be large or run the other way.
SMILES,SARS PLP yeast,Shiga toxin inh,NS1 function inh,Pf growth 96h,Pf growth 48h,Cycloheximide cs
Cc1noc(C)c1COC(=O)c1cccc(N(C)C)c1,-2%,11,x,0%,-23%,1
O=C1CCCC/C1=C\Nc1ccc(Cl)cn1,u,61*,-45%,x,-13%,27*
COc1ccc(N2CCN(C(=O)C(OC(C)=O)c3ccccc3)CC2)cc1 (stereo not given),2%,-14,7%,-2%,12%,-2
COc1ccc(NC(=O)c2sc3nc(N4CCOCC4)c4c(c3c2N)CC(C(C)C)OC4)c(OC)c1 (stereo not given),3%,-3,6%,u,u,-1
Cc1cc(C(C)(C)C)ccc1NC(=O)CC(C)(C)CC(=O)O,1%,82*,7%,30%,57%,49*
O=S(=O)(c1ccc(Br)cc1)N1CCN(S(=O)(=O)c2ccc(Br)cc2)CC1,x,x,-3%,x,x,x
CN(Cc1ccon1)Cc1cn[nH]c1-c1ccc(-c2ccccc2)cc1,-1%,24,0%,-19%,196%,30*
Cc1ccc2c(CN3CC=C(c4ccccc4)CC3)cc(=O)oc2c1C,4%,26,-9%,3.3µM*,5.2µM*,8
COC(=O)C1=C(C)N(Cc2ccccc2)C(=NCc2cc(OC)c(OC)c(OC)c2)N[C@H]1c1cccc(F)c1,4%,1,13%,10µM*,10µM*,-4
COc1ccc(C(=O)NCCC2=CCCCC2)cc1S(=O)(=O)N1CCOCC1,-4%,x,x,u,u,x
CSc1ccccc1NC(=O)CN(C)CC(=O)Nc1ccc(S(=O)(=O)N2CCCC2)cc1,-3%,x,x,x,x,x
COC(=O)C1=C(c2ccc(OC(F)(F)F)cc2)C[C@@H]2CC[C@H]1N2C(=O)NCC1CC1,1%,x,x,u,u,x
C=CCNC(=O)C(=O)NCC1CCCN1S(=O)(=O)c1cccs1 (stereo not given),2%,x,x,-23%,u,x
COCC(=O)Nc1cc(C)cn(Cc2c(F)cccc2Cl)c1=O,8%,x,u,u,-2%,4
COc1cc(C(CC(=O)N2CCN(c3ccccc3)CC2)c2c(OC)cc(OC)c3ccc(=O)oc23)cc(OC)c1OC (stereo not given),4%,-2,u,4.7µM*,5.9µM*,1
CCN(CCO)C(=O)c1ccc2nc(Cc3cccc(Cl)c3)oc2c1,12%,11,-8%,72%,2%,6
C/C(=N/NC(=O)CN1CCN(S(=O)(=O)c2ccc(Br)cc2)CC1)c1ccco1,4%,-8,7%,u,-14%,-1
CC(=O)OC1C2CCC1C(N1CCCC1)CC2 (stereo not given),4%,-8,13%,x,20%,-3
CN(CC(=O)Nc1ccc(S(=O)(=O)N2CCOCC2)cc1)Cc1ccc(F)cc1,1%,x,x,13µM*,u,x
CCCCCCCCCCOC(=O)C[N+](C)(C)C/C=C(/C)Cl,-48%,-3,-2%,2.3µM*,u,-3
Cc1ccc(NC(=O)CSc2nnc(C3CC3)n2CC2CCCO2)cc1C (stereo not given),0%,8,1%,2%,6%,-2
COC(=O)c1cc2c(ccn2-c2ccc(F)cc2)n1Cc1cccc(OC)c1,6%,-13,12%,u,u,-3
COc1c(C)cc(C(=O)C2CCCN(Cc3ccc(Oc4ncccn4)cc3)C2)cc1C (stereo not given),0%,-10,-3%,-29%,u,1
Cc1ccc2nc(-c3ccc(NC(=O)COC(=O)c4ccc(Br)o4)cc3)sc2c1,-10%,81*,7%,i,284%,27*
CN(C)c1ccc(C(CC(=O)c2ccccc2)C2CCCCC2=O)cc1 (stereo not given),-9%,-4,-1%,10µM*,1%,-3
SMILES,SARS PLP yeast,Shiga toxin inh,NS1 function inh,Pf growth 96h,Pf growth 48h,Cycloheximide cs
O=C(CCN1CCCCC1)c1ccc2c(c1)OCCO2,-47%,2,-81%,1%,-7%,14
Cn1c(-c2ccc(Cl)cc2)cnc1N,-5%,20,-3%,x,u,10
Cc1cc(C)c(C#N)c(SCC(=O)NC(C)(C)C)n1,1%,-14,-6%,7.4µM*,x,-9
O=C1CC(c2ccc(F)cc2)Cc2nc(NCc3ccco3)ncc21 (stereo not given),2%,6,11%,u,0%,-2
CCC(=O)Nc1cc(-c2cc3ccccc3oc2=O)ccc1OC,-1%,24,-12%,2.9µM*,85%,7
C[C@]12CC[C@H]3C(=CCc4cc(O)ccc43)[C@@H]1CCC2=O,-16%,34,-25%,u,u,16*
CN(CC(=O)Nc1ccccc1Br)C(=O)CNC(=O)c1ccc(Oc2ccccc2)cc1,6%,55*,5%,-11%,u,60*
CN1CCN(CCCNC(=O)Nc2ccc([N+](=O)[O-])cc2)CC1,-3%,9,4%,-17%,3%[0.00184 µM],-3
COc1ccc2nc(SCC(=O)C(C)(C)C)[nH]c2c1,1%,65*,0%,115%,114%,43*
CCN(Cc1ccccc1)C(=O)COC(=O)Cn1cnc2ccccc21,-3%,28,x,24%,15%,-2
CC(C)C[C@H](NC(=O)[C@@H](Cc1c[nH]c2ccccc12)NC(=O)[C@@H](Cc1ccc(O)cc1)NC(=O)[C@@H](CO)NC(=O)[C@@H](Cc1c[nH]c2ccccc12)NC(=O)C(Cc1cnc[nH]1)NC(=O)C1CCC(=O)N1)C(=O)N[C@@H](CCCN=C(N)N)C(=O)N1CCC[C@@H]1C(=O)NCC(N)=O (stereo not given in full),x,x,x,u,10%,x
O=C(N/N=C\c1ccncc1)c1ccccc1O,1%,20,x,23%,101%,22
O=[N+]([O-])c1cc([N+](=O)[O-])c(Oc2cc(Cl)cc(Cl)c2)cc1NN1CCCCC1,10%,x,x,12%,9%,x
CCOC(=O)Cc1cnc(NC(=O)Cn2nnc(-c3ccc(OCC)cc3)n2)s1,5%,33,-9%,6.6µM*,0%,3
COc1ccc(NC(=O)c2sccc2C)cn1,-2%,89*,x,175%,i,43*
CN1CCc2nc3ccccc3c(C(=O)OCC(=O)N(CCC#N)c3ccccc3)c2C1,-1%,-9,10%,13µM*,u,1
Cc1ccc(NC(=S)Nc2ccccn2)cc1C,2%,85*,-4%,u,u,65*
Cc1cccc(/C=C2/SC(=O)N(Cc3ccccc3)C2=O)n1,-3%,13,1%,2.6µM*,x,1
O=C(O)c1ccc2nc(-c3ccccc3)c(-c3ccccc3)nc2c1,-14%,65*,-23%,u,322%,56*
O=C(CCNC(=O)c1ccc([N+](=O)[O-])cc1)Nc1cccc(S(=O)(=O)N2CCOCC2)c1,0%,x,x,u,1%,x
Cc1nc(CS(=O)(=O)c2ccc(Cl)cc2)cc(Sc2ccccc2Cl)n1,-11%,19,-22%,u,u,-3
CCCN1CCCc2cc(CN)ccc21,4%,-13,-2%,43%,1.7µM*,-6
Cc1nnc(SCC(=O)NNC(=O)c2ccc(Cl)cc2)s1,2%,-7,13%,15%,1%,-3
